Test results reported in PubChem BioAssay (NCATS).
Values joined by “and” are separate entries in the source; they are usually repeats but may differ in a detail not shown here. Equal values may be shown once. Records with an inconclusive call do not appear. Some structures have more than one record in an assay (separate samples or runs), and their calls can disagree. Active and inactive are the calls of the source. Calls come from the whole dose curve; as a rule, active = well fitted curve in the direction sought with a large enough effect; inconclusive = small, poorly fitted or top-dose-only effect, or another doubt; inactive = no such curve, though single readings can be large; an effect the other way counts as inactive or inconclusive.

What was measured:
[1] = molecular target: Cytochrome P450 2C9 (Homo sapiens) (UniProt P11712); test: qHTS Assay for Inhibitors and Substrates of Cytochrome P450 2C9 (AID 883); conditions: recombinant CYP2C9, luciferin-H luminescence, 60 min; series mostly up to 11.4 µM; note: nearly all actives have a fitted effect of over 60% in size; note: potency is the fitted concentration of half-maximal effect
Sequence of Cytochrome P450 2C9 (Homo sapiens) (P11712 whole entry, looked up): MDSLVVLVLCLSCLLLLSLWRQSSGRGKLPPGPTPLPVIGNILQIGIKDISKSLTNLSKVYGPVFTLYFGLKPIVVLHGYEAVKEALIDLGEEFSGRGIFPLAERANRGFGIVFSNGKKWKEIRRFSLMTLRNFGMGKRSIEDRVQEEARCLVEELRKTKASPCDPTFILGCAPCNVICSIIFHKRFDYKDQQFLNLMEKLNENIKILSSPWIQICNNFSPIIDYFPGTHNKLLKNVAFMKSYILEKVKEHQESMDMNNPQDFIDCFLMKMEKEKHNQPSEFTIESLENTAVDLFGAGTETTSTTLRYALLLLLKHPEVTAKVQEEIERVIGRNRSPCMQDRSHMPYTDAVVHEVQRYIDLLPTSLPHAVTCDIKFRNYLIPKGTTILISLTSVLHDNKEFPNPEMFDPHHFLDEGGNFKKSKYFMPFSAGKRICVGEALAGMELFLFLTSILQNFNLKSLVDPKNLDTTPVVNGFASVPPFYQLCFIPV
Outline: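 Turnover of Luciferin-H (100uM, KM) by 10nM human CYP2C9 was measured over 60 min at 37C with NADPH regeneration; inhibitors and some substrates reduce luminescence. Data normalized to sulphaphenazole 57uM.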

[2] = molecular target: Cytochrome P450 3A4 (Homo sapiens) (UniProt P08684); test: qHTS Assay for Inhibitors and Substrates of Cytochrome P450 3A4 (AID 884); conditions: recombinant CYP3A4, Luciferin-PPXE luminescence; series mostly up to 57.1 µM; note: potency is the fitted concentration of half-maximal effect; nearly all actives have a fitted effect of over 50% in size
Sequence of Cytochrome P450 3A4 (Homo sapiens) (P08684 whole entry, looked up): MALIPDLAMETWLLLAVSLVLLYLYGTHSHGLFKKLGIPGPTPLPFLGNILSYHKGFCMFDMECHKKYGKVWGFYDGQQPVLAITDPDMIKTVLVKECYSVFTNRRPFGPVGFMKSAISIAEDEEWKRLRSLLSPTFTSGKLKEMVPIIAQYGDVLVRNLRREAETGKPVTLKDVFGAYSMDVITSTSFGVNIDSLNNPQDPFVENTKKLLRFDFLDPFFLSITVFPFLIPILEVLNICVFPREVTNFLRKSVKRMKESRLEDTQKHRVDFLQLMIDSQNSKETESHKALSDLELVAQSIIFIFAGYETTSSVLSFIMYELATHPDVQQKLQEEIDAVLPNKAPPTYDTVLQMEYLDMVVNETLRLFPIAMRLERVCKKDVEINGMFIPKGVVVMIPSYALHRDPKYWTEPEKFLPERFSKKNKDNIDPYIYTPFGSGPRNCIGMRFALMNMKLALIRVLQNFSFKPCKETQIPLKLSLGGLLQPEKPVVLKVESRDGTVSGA
Outline: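 Luminescent readout of luciferin produced by CYP3A4 (20 nM) dealkylation of Luciferin-PPXE, 25 uM (its KM). NADPH-driven reaction ran 60 min at RT after 10 min compound preincubation; data scaled to 57 uM ketoconazole as 100% inhibition.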

[3] = molecular target: Cytochrome P450 3A4 (Homo sapiens) (UniProt P08684); test: qHTS Assay for Activators of Cytochrome P450 3A4 (AID 885); conditions: recombinant CYP3A4, Luciferin-PPXE luminescence, 60 min; series mostly up to 57.1 µM; note: nearly all actives have a fitted effect of over 65% in size
Outline: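 Luminescent readout of luciferin formed from 25 uM Luciferin-PPXE (KM level) by 20 nM CYP3A4 in 200 mM KPO4, with 60 min NADPH-driven reaction at room temperature after 10 min compound exposure. Ketoconazole (57 uM) defined 100% inhibition.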

[4] = molecular target: Cytochrome P450 2C19 (Homo sapiens) (UniProt P33261); test: qHTS Assay for Inhibitors and Substrates of Cytochrome P450 2C19 (AID 899); conditions: recombinant CYP2C19, luciferin-H EGE luminescence; series mostly up to 11.4 µM; note: nearly all actives have a fitted effect of over 60% in size; note: potency is the fitted concentration of half-maximal effect
Sequence of Cytochrome P450 2C19 (Homo sapiens) (P33261 whole entry, looked up): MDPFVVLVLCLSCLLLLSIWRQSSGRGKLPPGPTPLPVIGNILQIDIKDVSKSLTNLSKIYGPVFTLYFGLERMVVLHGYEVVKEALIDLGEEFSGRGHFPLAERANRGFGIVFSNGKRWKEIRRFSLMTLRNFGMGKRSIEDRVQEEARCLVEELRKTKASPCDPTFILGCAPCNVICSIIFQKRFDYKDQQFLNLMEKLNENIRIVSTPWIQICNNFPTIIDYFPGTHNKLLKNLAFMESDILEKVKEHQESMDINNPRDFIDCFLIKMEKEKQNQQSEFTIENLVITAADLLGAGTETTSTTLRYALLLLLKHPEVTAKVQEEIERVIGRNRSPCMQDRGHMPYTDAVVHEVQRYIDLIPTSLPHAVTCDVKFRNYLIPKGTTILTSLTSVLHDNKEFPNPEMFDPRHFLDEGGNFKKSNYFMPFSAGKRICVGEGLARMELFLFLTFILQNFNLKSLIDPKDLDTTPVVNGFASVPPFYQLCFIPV
Outline: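 Reactions contain 5nM enzyme, 10uM Luciferin-H EGE (KM) and 50mM KPO4; compound preincubates 10 min at 37C, NADPH regeneration starts turnover for 60 min. Luminescence after detection reagent gives activity.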

[5] = molecular target: Cytochrome P450 2D6 (Homo sapiens) (UniProt P10635); test: qHTS Assay for Inhibitors and Substrates of Cytochrome P450 2D6 (AID 891); conditions: recombinant CYP2D6, luciferin-ME EGE luminescence; series mostly up to 11.4 µM;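 note: luciferin methyl ether substrate demethylated by CYP2D6 with NADPH regeneration; % is set by controls: 0 for no effect and ±100 for the full control effect; nearly all actives have a fitted effect of over 60% in size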
Sequence of Cytochrome P450 2D6 (Homo sapiens) (P10635 whole entry, looked up): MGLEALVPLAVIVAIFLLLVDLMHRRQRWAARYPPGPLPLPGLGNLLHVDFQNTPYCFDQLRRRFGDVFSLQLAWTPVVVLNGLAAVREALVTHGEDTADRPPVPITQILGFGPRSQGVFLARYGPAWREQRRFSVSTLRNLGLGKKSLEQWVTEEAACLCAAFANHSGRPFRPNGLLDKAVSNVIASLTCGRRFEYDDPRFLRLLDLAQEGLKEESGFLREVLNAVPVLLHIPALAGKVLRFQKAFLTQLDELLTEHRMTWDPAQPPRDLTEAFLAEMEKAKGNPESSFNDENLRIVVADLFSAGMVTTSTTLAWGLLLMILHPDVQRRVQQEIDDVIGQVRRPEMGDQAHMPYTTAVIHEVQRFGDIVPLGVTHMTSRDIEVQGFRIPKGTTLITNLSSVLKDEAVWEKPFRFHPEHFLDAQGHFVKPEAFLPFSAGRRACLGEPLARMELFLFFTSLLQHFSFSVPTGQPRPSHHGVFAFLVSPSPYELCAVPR
Outline: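 Luminescent read-out of luciferin formed by 5 nM human CYP2D6 demethylating 30 uM Luciferin-ME EGE (Km level) over 60 min at room temperature after NADPH regeneration addition. Data normalized to full inhibition by 1.43 uM quinidine.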

Structure (SMILES)	Potency [1]	Potency [2]	activity change, positive = activation [3]	Potency [4]	Potency [5]
C/C(CCC(=O)OC[C@@H]1O[C@H](C#Cc2ccccc2)C=C[C@@H]1Oc1ccc(C)cc1)=N/O[C@@H](C)c1cn([C@H](CO)Cc2ccccc2)nn1	3.16 µM (active)	3.98 µM (active) and 3.16 µM (active)	-114% [at 11.4 µM] (inactive) and -117% [at 11.4 µM] (inactive)	3.98 µM (active)	–
CCCCCCC1Cc2cc(OC)c(OC)cc2C(C(C(=O)OCC)C(=O)OCC)O1 (configuration not stated)	inactive	3.16 µM (active) and 1.58 µM (active)	-66.2% [at 11.4 µM] (inactive) and -65.3% [at 11.4 µM] (inactive)	inactive and 3.16 µM (active)	inactive
CC(C)(C)c1ccc(OC2C=CC(C#Cc3ccccc3)OC2CO)cc1 (configuration not stated)	inactive	3.16 µM (active)	-73.2% [at 11.4 µM] (inactive)	inactive	inactive
Cc1ccc(S(=O)(=O)N[C@@H](CCc2ccccc2)CC(=O)C(C)(C)C)cc1	3.98 µM (active)	1.58 µM (active)	-96.1% [at 11.4 µM] (inactive)	1.58 µM (active)	–
COc1ccc(/C=C/N(CCc2ccc(OC)c(OC)c2)C(=O)c2ccccn2)cc1	inactive	3.98 µM (active)	-97.7% [at 11.4 µM] (inactive)	inactive	inactive
CC12C=C(/C=C/C=C/c3ccccc3)C(C)(C1)C(/C=C/c1ccccc1)CC2=O (configuration not stated)	3.16 µM (active)	3.98 µM (active)	-62.5% [at 11.4 µM] (inactive)	1.58 µM (active)	–
